CHT allo act = CHT positive allosteric modulators, primary screen, cell-based, membrane potential dye, choline EC20; High affinity choline transporter 1 (Homo sapiens), Q9GZV3; actives 0.49% (n = 310,000); CHT-expressing cells; active compounds read high; LV-AA mutant CHT in HEK293 cells; B-score at 10 µM; AID 488977, 2010;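 active means initial fluorescence not abnormally high and integrated response B-score, plate-corrected, over 3 SD above library mean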
HIF activator = HIF pathway transcriptional activators, primary screen, cell-based, U2OS HRE-luciferase, luminescence. U2OS HRE-luciferase reporter; normalized: DMSO 0%, desferrioxamine 100%. activation, % at 7.5 µM (by protocol). actives 0.32% (n = 300,000). AID 1910, 2009;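 active means mean activation of at least 10% of the iron chelator positive control signal, with at least half of replicates also reaching 10%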
VLA-4 inh = inhibition in human VLA-4 binding assay, primary screen, VLA-4 allosteric modulator project, MLPCN library, flow cytometry, VLA-4 expressing cells; inhibition, % (about 7 µM as worked out from the volumes in the protocol); actives 0.2% (n = 330,000); AID 2557, 2010; ligand binding flow cytometry; in the data active means inhibition above about 50%
Target sequence (P13612 whole entry, looked up): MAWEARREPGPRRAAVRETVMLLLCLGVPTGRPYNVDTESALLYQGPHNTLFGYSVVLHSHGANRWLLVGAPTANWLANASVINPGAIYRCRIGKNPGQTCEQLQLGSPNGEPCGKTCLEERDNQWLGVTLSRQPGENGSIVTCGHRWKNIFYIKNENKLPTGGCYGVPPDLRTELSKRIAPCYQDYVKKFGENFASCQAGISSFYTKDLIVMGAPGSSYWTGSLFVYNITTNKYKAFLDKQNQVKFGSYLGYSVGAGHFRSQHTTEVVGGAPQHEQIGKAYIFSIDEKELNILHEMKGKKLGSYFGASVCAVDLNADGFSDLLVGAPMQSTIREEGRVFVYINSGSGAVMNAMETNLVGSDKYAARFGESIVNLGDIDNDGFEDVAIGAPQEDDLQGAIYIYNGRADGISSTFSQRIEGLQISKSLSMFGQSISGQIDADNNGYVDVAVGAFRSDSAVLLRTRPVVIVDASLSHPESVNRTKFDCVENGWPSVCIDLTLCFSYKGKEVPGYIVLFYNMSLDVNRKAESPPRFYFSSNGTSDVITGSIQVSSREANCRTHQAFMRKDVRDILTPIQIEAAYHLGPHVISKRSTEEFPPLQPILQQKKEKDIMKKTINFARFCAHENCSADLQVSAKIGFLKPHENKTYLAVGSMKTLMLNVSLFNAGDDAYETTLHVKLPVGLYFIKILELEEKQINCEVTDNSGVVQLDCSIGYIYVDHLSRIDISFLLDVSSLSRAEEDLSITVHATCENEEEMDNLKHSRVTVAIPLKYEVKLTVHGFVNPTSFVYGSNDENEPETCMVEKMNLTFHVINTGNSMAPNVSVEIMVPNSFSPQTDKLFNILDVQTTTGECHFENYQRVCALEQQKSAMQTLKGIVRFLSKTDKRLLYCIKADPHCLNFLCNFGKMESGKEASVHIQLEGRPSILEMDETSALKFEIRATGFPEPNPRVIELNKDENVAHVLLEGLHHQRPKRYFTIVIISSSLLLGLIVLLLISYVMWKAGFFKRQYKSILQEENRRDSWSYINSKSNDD
AI-2 QS mod = Vibrio harveyi AI-2 quorum sensing modulators, primary screen, JMH597 strain, luminescence/OD600 ratio | Vibrio harveyi JMH597 AI-2 luminescence/OD600 ratio, 9 h; active compounds read low; strain lacks LuxN and CqsS sensors; 0 = neutral-control median | activity change, % at 7.5 µM | actives 0.4% (n = 300,000) | AID 2094, 2009; in the data active means activity change below about -75%, passing the limit was not always enough;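 further: luminescence divided by OD600 gain over 9 h not by final OD600 alone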
CHT inh = inhibitors of human choline transporter CHT | B-score at 10 µM | CHT-expressing cells, membrane potential dye, choline response; active compounds read low | actives 0.86% (n = 310,000) | High affinity choline transporter 1 (Homo sapiens), Q9GZV3 | AID 488975, 2010;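 active means B-score over 3 SD under the library average, and starting fluorescence ratio not unusually high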;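 further: choline stimulus applied at its EC90 after an EC20 pre-addition; B-score computed on integrated fluorescence ratio after choline addition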
Platelet DG rel = inhibitors of platelet dense granule secretion, primary screen, cell-based, MLPCN, human platelets. inhibition, %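 (compounds screened at 7.5 µM in platelet-rich plasma)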. AID 1663, 2009. human platelet-rich plasma, SFLLRN dense granule ATP release, luminescence. actives 0.22% (n = 300,000);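 active means mean replicate score, as percent of positive control, at or above 50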
CHT inh conf = CHT inhibitors, confirmation, cell-based, membrane potential dye, duplicate; shares compounds with CHT inh; CHT-expressing cells, choline membrane potential dye; LV-to-AA substituted CHT, HEK293 cells; CHT activity remaining % of control (active compounds read low), % at 10 µM; actives 70% (n = 2,400); AID 493221, 2011;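 active means choline transporter activity left, mean of duplicates at 10 µM, below buffer-only control mean minus 3 SD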;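 further: depolarization triggered by choline at its EC90 following an EC20 pre-addition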
HEK293 CHT ctr = membrane potential effects in parental HEK293, counter-screen for CHT inhibitor project, cell-based, membrane potential dye. shares compounds with CHT inh. choline response; active = decrease or increase beyond buffer ±3SD. membrane potential ratio readout (active if shifted either direction beyond buffer ±3SD; no single direction) at 10 µM. actives 4% (n = 2,400). AID 493222, 2011;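 further: parental cells lack the transporter so any hit is non-specific; ratio is peak minus trough fluorescence over baseline after EC90 choline challenge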
Hits are given with their value; n = inactive; u = inconclusive; x = no result given. Shown are actives, neighbours in structure and some others; about 2.2% of the full set was active somewhere.

SMILES	CHT allo act	HIF activator	VLA-4 inh	AI-2 QS mod	CHT inh	Platelet DG rel	CHT inh conf	HEK293 CHT ctr
Cc1ccc2[nH]c(C(=O)O)c(NC(=O)[C@@H]3C[C@@H]3c3ccccc3)c2c1	n	n	n	n	-5.03	n	n	n
CN(Cc1ccccc1)c1ccc(C(CC(N)=O)NC(=O)c2ccc(Br)cc2)cc1[N+](=O)[O-] (stereo not drawn)	n	n	n	n	-6.5	n	70%	n
CC[C@H](CO)Nc1nc(Nc2cccc(Cl)c2)c2ncn(C(C)C)c2n1	n	n	n	n	-8.96	n	48.1%	n
CC1(C)COCN1S(=O)(=O)c1ccc(C(=O)Nc2nnc(-c3ccc(Cl)s3)o2)cc1	n	n	n	n	-5.8	n	50%	n
COc1ccc2nc(NC(=O)CN3C(=O)NC4(CCCCC4)C3=O)sc2c1	n	n	n	n	n	n	x	x
COc1ccc(-c2cn(-c3ccc(Br)cc3)c3[n+]2CCS3)cc1	n	n	n	n	n	n	x	x
Cc1cc(C(=O)OCC(=O)NCc2ccc(Cl)cc2)c(C)o1	n	n	n	n	n	n	x	x
Cc1ccc(C(=O)CCC(=O)N2CCC(C(N)=O)CC2)s1	x	x	n	x	x	x	x	x
O=C(Cn1cc(C(F)(F)F)ccc1=O)NCc1ccc(F)cc1	n	n	n	n	n	n	x	x
CCCc1nnc(NC(=O)c2cn(CC)c3cc(N4CCN(C)CC4)c(F)cc3c2=O)s1	n	n	n	n	-5.2	n	n	n
C=CCN(Cc1nc(-c2ccccc2)no1)C(=O)c1ccco1	n	n	n	n	n	n	x	x
O=S(=O)(NCCSc1ccc(Cl)cc1)c1ccc(F)cc1	n	n	n	n	n	n	x	x
CC(C)(C)c1ccc(NC(=O)COC(=O)CCN2C(=O)c3cccc([N+](=O)[O-])c3C2=O)cc1	n	n	n	n	n	n	x	x
COc1cccc(CNc2ccc(N3CCC(C)CC3)cc2)c1OC	n	n	n	n	-5.39	n	53.6%	n
CC(C)c1nc(C(=O)N2CCCC(CCC(=O)N(C)CCc3ccccn3)C2)cs1 (stereo not drawn)	n	n	n	n	-5.4	n	n	n
Cc1sc(NC(=O)c2ccco2)nc1-c1ccccc1	n	n	n	n	-9.22	n	53.2%	n
C(=N\NC1=Nc2cccc3cccc1c23)/c1ccccc1	n	n	n	n	n	n	x	x
COC(=O)CSc1nnc(-c2ccc(NS(=O)(=O)c3ccccc3)cc2)o1	n	n	n	n	-5.9	n	39%	n
CCOCC(=O)Nc1ccc(OCc2ccccc2)cc1	n	n	n	n	n	n	x	x
CC(CN1CCN(C)CC1)OC(=O)c1ccccc1Cl (stereo not drawn)	n	n	n	n	-8.3	n	12%	n
O=C(CSc1nnc(-c2ccco2)n1Cc1ccco1)NCc1ccccc1	n	u	n	n	-5.12	n	n	n
Cc1ccc2nc3c(cc(C(=O)NC4CCCCC4)c(=N)n3C3CCCCC3)c(=O)n2c1	n	n	n	n	n	n	x	x
COc1ccc(-c2cc(C#N)nc(N3CCN(C)CC3)n2)cc1	n	n	n	n	n	n	x	x
Cc1cc(C(=O)OCC(=O)N(C)c2c(N)n(Cc3ccccc3)c(=O)[nH]c2=O)c(C)n1-c1ccccc1	x	x	n	x	x	x	x	x
